Experimental findings from PubChem BioAssay AID686978 (National Center for Advancing Translational Sciences (NCATS), 2013) are described below.

SMILES strings stand for the structures. Among all 420,000 compounds or so, about 64,000 (15%) were called active. Not shown: some 27% with an inconclusive outcome. Not all results are given here. Values without a mark were called inactive. The call rests on the fitted dose curve; in most records, active means well fitted inhibition curve with a large enough effect; inconclusive means small, poorly fitted or top-dose-only effect; inactive means flat fitted curve, though single readings scatter.
On the % scale 0 is the no-effect control and ±100 the full control effect; potency means the concentration at half of the fitted maximal effect.

The assay in a line: qHTS for Inhibitors of human tyrosyl-DNA phosphodiesterase 1 (TDP1): qHTS in cells in absence of CPT. Further: nearly all actives have a fitted effect of over 55% in size. Conditions: DT40 Tdp1-/- hTDP1 cells, no CPT, ATP luminescence, 48 h; activity change, negative = growth inhibition: at 46.2 µM (top of the series). The procedure, abridged:
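Compound effects on proliferation are scored in DT40 Tdp1-/-;hTDP1 cells in the absence of CPT. ATP levels (CellTiter-Glo luminescence) are recorded after a ≥48 hr, 37 °C incubation.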
Regarding `COc1ccccc1OCC(O)CN1CCOCC1` (stereo not drawn), the “activity change, negative = growth inhibition” value is -2.17%. Still for that read-out and setting: next, `CCOC(=O)c1cnc(-c2ccccc2)nc1Oc1ccc(C)cc1`: -11.3%. In the case of `COc1ccc(NC(=O)c2cnc(Nc3ccc(C)c(Cl)c3)c3ccccc23)cc1OC`, the “activity change, negative = growth inhibition” value is 10.1%.

`CCN(CC(=O)NCC(=O)Nc1cccc(C)c1C)Cc1ccccc1`: the “activity change, negative = growth inhibition” value is -7.77%. As to `COc1ccc(C(C)=O)cc1COC(=O)Cn1cnc2ccccc2c1=O`, the “activity change, negative = growth inhibition” value was -0.295%. In the case of `CCOc1cccc2cc(-c3cn4c(n3)sc3cc(C)ccc34)c(=O)oc12`, the “activity change, negative = growth inhibition” value was 0.207%. Consider `CCOc1c(Cl)cc(/C=N/O)cc1OC`, for which the “activity change, negative = growth inhibition” value is -16.3%. Regarding `O=C1C(C=NCC2CCCO2)=C(O)c2ccccc21` (stereo not drawn), the “activity change, negative = growth inhibition” value was -16.7%. As for `S=C(NCCc1ccccc1)NCC1CCCO1` (stereo not drawn), the Potency is 23.1 µM (active). Turning to `Cc1c(S(=O)(=O)O)oc2c1C(=O)C(=O)c1c-2ccc2c1CCCC2(C)C`, the “activity change, negative = growth inhibition” value was -8.76%. The same measure, in the same setting: then `Cc1ccc(S(=O)(=O)N2CCOCC2)cc1C(=O)NCc1ccc(F)cc1`, with -15.7%; and `O=S(=O)(c1ccc(Cl)cc1)c1nc(-c2ccccc2F)oc1NCCN1CCOCC1`, with -28.5%. Take `Oc1ccccc1CNc1ncc(Br)cc1Br`: the “activity change, negative = growth inhibition” value is -23.9%.

With `COc1ccc(C(=O)NCc2ccccc2C)cc1S(=O)(=O)NC1CCCC1`, the “activity change, negative = growth inhibition” value was -4.01%. Turning to `Cc1noc(C)c1CSc1nnc2ccc3ccccc3n12`, the “activity change, negative = growth inhibition” value is -5.21%. As to `CC(=O)c1ccc(-n2nnnc2SCC(=O)N2CCN(C(=O)c3ccco3)CC2)cc1`, the “activity change, negative = growth inhibition” value is -25.4%. For `O=C(CCn1nnc2ccccc2c1=O)N[C@@H](Cc1c[nH]c2ccccc12)C(=O)O`, the “activity change, negative = growth inhibition” value was 2.6%.

In the case of `CC(C)Cc1ccc(-c2cc3nc(NCc4cccc(Cl)c4)ccn3n2)cc1`, the Potency was 18.4 µM (active). `CCCCN(C)C(=O)C1CCN(Cc2ccccn2)CC1`: the “activity change, negative = growth inhibition” value was -10.8%. The same measure, in the same setting: next, `CCN(Cc1ccccc1)Cc1c(O)ccc2c(=O)c(-c3ccc(Cl)cc3Cl)coc12`: 6.31%; `CCCc1cc(=O)[nH]c2nnc(SCC(=O)Nc3nnc(SCC)s3)n12`: -29.2%; `Cc1cccc(-c2nc(SCC(=O)Nc3cc(C)on3)c3c(=O)n(C)c(=O)n(C)c3n2)c1`: 2.45%.

In the case of `CC1Cc2cc(/C(O)=C3\C(=O)C(=O)N(CCN4CCOCC4)C3c3ccccc3F)ccc2O1` (stereo not drawn), the “activity change, negative = growth inhibition” value is 1.69%. In the case of `COc1cc(NS(=O)(=O)c2ccc(NC(=O)c3ccc([N+](=O)[O-])cc3)cc2)ncn1`, the “activity change, negative = growth inhibition” value is -9.31%. Consider `CCCCCC(=O)Nc1ccc2oc(-c3ccncc3)nc2c1`, for which the “activity change, negative = growth inhibition” value was -14.9%. On to `CC(C)c1ccc(NC(=O)c2ccc3c(O)c(S(=O)(=O)c4ccccc4)c(=O)[nH]c3c2)cc1`, for which the “activity change, negative = growth inhibition” value is -26.3%.

`CC(=O)N1CC(=O)N(CC(=O)Nc2ccc(Br)cc2)C1=S`: the “activity change, negative = growth inhibition” value is -22.6%. `CC(C)CCN1CCN=C1N(C)C`: the “activity change, negative = growth inhibition” value was -7.35%. In the case of `CC(C)(C)C(=O)NC1CC2CCCC(C1)N2C(=O)Nc1ccccc1F` (stereo not drawn), the “activity change, negative = growth inhibition” value is 1.81%. Same read-out and setting: next, `CCc1c(C)nc(SCC(=O)NC2CCCC2)[nH]c1=O`: 5.26%. Consider `O=C1c2cccc3cccc(c23)C(=O)N1CCCCCc1n[nH]c(=S)o1`, for which the “activity change, negative = growth inhibition” value is -12.8%.

As to `CCc1nn(CC(=O)N2CCN(c3cccc(C(F)(F)F)c3)CC2)c(=O)c2cc3occc3n12`, the “activity change, negative = growth inhibition” value is -10.6%. As for `CCc1cccc(-n2nnc(-c3nsc(NC(=O)c4ccc(C)cc4)n3)c2C)c1`, the Potency is 8.2 µM (active). On to `COc1cccc(CC(=O)Nc2nc(-c3ccc(OC)c(OC)c3)cs2)c1`, for which the Potency is 18.4 µM (active). As to `CN1CCN(Cc2nc3cc(NC(=O)COc4ccc([N+](=O)[O-])cc4)ccc3n2C)CC1`, the “activity change, negative = growth inhibition” value was 17.7%. On to `Cc1ccc(S(=O)(=O)Cc2cc(-c3ccc(Cl)cc3)no2)cc1`, for which the “activity change, negative = growth inhibition” value is -6.77%. Turning to `COc1ccc(S(=O)(=O)N(C)C)cc1NC(=O)CSc1ncccn1`, the Potency is 13 µM (active).

With `CCSc1nc(O)c(C(c2cccc(OC)c2)c2c(O)nc(SCC)[nH]c2=O)c(=O)[nH]1`, the “activity change, negative = growth inhibition” value is -1.04%. For `CCOc1ccc(OCc2ccc(C(=O)N(C)c3ccccc3)o2)cc1`, the Potency was 14.6 µM (active). As to `COc1ccc(OC)c(/C=C/C(=O)OCC(=O)Nc2ccc3c(c2)OCCO3)c1`, the Potency is 16.4 µM (active).

For `COc1ccc(C(=O)NNC(=S)NC(=O)c2ccccc2[N+](=O)[O-])cc1`, the Potency is 23.1 µM (active). With `COc1cc(OC)cc(-c2nc3nc(C)c(CCC(=O)Nc4ccccc4)c(C)n3n2)c1`, the Potency is 29.1 µM (active). Take `CCCc1ccc(OCC(O)CN2CCN(CCO)CC2)cc1` (stereo not drawn): the “activity change, negative = growth inhibition” value is 10%.

Turning to `CCN(CC)CC(=O)c1c[nH]c2ccc(OC)cc12`, the “activity change, negative = growth inhibition” value is -1.44%. As to `CCOCCCN1C(=O)C2C(C(=O)Nc3ccc(OCC)cc3)C3C=CC2(O3)C1C(=O)NC1CCCCC1` (stereo not drawn), the “activity change, negative = growth inhibition” value is -14.8%. On to `O=C(COc1ccccc1[N+](=O)[O-])N/N=C/c1ccc[nH]1`, for which the “activity change, negative = growth inhibition” value was -15.9%. On to `CCOC(=O)C1CN(S(=O)(=O)c2ccc(OC)cc2)c2cc(Cl)ccc2O1` (stereo not drawn), for which the Potency was 20.6 µM (active). For `CCCn1c(=N)n(CC(=O)c2ccc(Cl)c(Cl)c2)c2ccccc21`, the Potency was 11.6 µM (active). For the molecule `COc1cc(CCC(=O)OCC(=O)Nc2cccc(S(N)(=O)=O)c2)cc(OC)c1OC`, the “activity change, negative = growth inhibition” value was -0.764%.

Turning to `Cc1nnsc1C(=O)N/N=C/c1cccc(C(F)(F)F)c1`, the “activity change, negative = growth inhibition” value is -5.29%.

For the molecule `CCCNC(=O)c1c(Cl)cnn1-c1ccc(C)cc1`, the “activity change, negative = growth inhibition” value was -16%. Still for that read-out and setting: then `COc1cccc(N(CC(=O)NC2CCCC2)C(=O)Cn2nnc(-c3ccc(C)cc3)n2)c1`, with -25.8%; and `COc1cc(C2CC(=O)Oc3cc(OC)c(OC)c(OC)c32)cc(OC)c1OC` (stereo not drawn), with -15.9%.
